# Test results: PubChem BioAssay (NCI)
# Where “and” joins values, the source holds several entries; their conditions need not be identical. Equal values may be shown once. Compounds without any hit were thinned out: in the full panel of roughly 79,000, 15% have a hit. A structure can be active in one record and inactive in another. Calls of active or inactive are those of the source. Rule as the data show it: active = growth inhibition above about 70%; inactive = the rest.
# Key:
# [1] = NCI Yeast Anticancer Drug Screen. Data for the rad52 strain (AID 147);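 also: 0% = growth of vehicle-treated control cultures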; details: S. cerevisiae rad52 mutant growth inhibition, stronger effect = higher value
# In short: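 Compounds are applied to a genetically defined yeast strain lacking normal DNA damage repair, and inhibition of growth is expressed relative to cultures given vehicle only.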
# [2] = NCI Yeast Anticancer Drug Screen. Data for the wt1 strain (AID 149);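 also: 0% = growth of vehicle-treated wt1 cultures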; details: S. cerevisiae wt1 strain (SPY 50644) growth inhibition, stronger effect = higher value
# In short: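 Measured: growth of wt1 yeast under compound versus vehicle treatment, reported as inhibition.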
# [3] = NCI Yeast Anticancer Drug Screen. Data for the rad50EPP+ strain (AID 151);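 also: 0% = growth of vehicle-treated control cultures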; details: S. cerevisiae rad50 mutant strain, stronger effect = higher value
# In short: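 Compounds were applied to the rad50EPP+ yeast strain, which bears a defined DNA repair alteration, and growth inhibition was determined relative to vehicle-treated cultures.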
# [4] = NCI Yeast Anticancer Drug Screen. Data for the rad50 strain (AID 155);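 also: 0% = growth of vehicle-only cultures of the same strain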; details: S. cerevisiae rad50 strain growth inhibition, stronger effect = higher value
# In short: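 Growth of the mutant yeast was measured after compound exposure and referenced to vehicle-treated cultures.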
# [5] = NCI Yeast Anticancer Drug Screen. Data for the mec2-1 strain (AID 157); details: S. cerevisiae mec2-1 strain, stronger effect = higher value
# In short: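 Strain: mec2-1 (DNA repair/cell cycle alteration). Compound exposure, then growth measured; inhibition expressed relative to vehicle.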
# [6] = NCI Yeast Anticancer Drug Screen. Data for the rad14 strain (AID 159);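 also: 0% = growth of vehicle-treated control cultures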; details: S. cerevisiae rad14 strain growth inhibition, stronger effect = higher value
# In short: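 Here, inhibition of yeast growth was measured after compound exposure, using a strain with a genetic defect in DNA damage repair and vehicle-treated cultures as the reference.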
# [7] = NCI Yeast Anticancer Drug Screen. Data for the sgs1 mgt1 strain (AID 161);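 also: 0% = growth of cultures given vehicle only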; details: S. cerevisiae sgs1 mgt1 strain, stronger effect = higher value
# In short: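 Test agents were incubated with a DNA-repair-mutant yeast strain. Growth was then read and compared against vehicle-treated controls.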
# [8] = NCI Yeast Anticancer Drug Screen. Data for the CLN2oe strain (AID 163);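 also: 0% = growth of vehicle-only control cultures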; details: S. cerevisiae CLN2oe strain, stronger effect = higher value
# In short: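 Growth of a genetically modified yeast strain is measured after compound exposure and compared with cultures given vehicle alone.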
# [9] = NCI Yeast Anticancer Drug Screen. Data for the cln2 rad14 strain (AID 165);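 also: 0% = growth equal to vehicle treated cultures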; details: S. cerevisiae cln2 rad14 strain, stronger effect = higher value
# In short: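 Compounds are applied to the cln2 rad14 yeast strain, and growth is then compared with that of vehicle-treated cultures to give inhibition.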
# [10] = NCI Yeast Anticancer Drug Screen. Data for the bub3 strain (AID 167); details: S. cerevisiae bub3 mutant strain, stronger effect = higher value
# In short: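 Whole-cell yeast assay. The mutant strain was incubated with compounds, and growth inhibition was determined by comparison with vehicle-treated cells.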
# [11] = NCI Yeast Anticancer Drug Screen. Data for the wt2 strain (AID 169);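 also: 0% = growth of vehicle-treated yeast cultures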; details: S. cerevisiae wt2 strain growth inhibition, stronger effect = higher value
# In short: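 This strain belongs to a panel of yeast strains with defined genetic alterations in DNA damage repair or cell cycle control. Compounds are applied, and growth inhibition is measured against vehicle-treated cultures.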
# [12] = NCI Yeast Anticancer Drug Screen. Data for the mlh1 strain (AID 171);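 also: 0% = growth of vehicle-treated control cultures of the same strain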; details: S. cerevisiae mlh1 strain growth inhibition, stronger effect = higher value
# In short: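 Growth of the mutant yeast strain after compound exposure, expressed as inhibition relative to vehicle-only controls.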
# [13] = NCI Yeast Anticancer Drug Screen. Data for the sgs1 strain (AID 173);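 also: 0% = growth of vehicle-only control cultures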; details: S. cerevisiae sgs1 mutant, stronger effect = higher value
# In short: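 Growth of a yeast strain bearing a defined genetic alteration is measured after compound treatment. Inhibition is expressed relative to vehicle-only controls.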
# [14] = NCI Yeast Anticancer Drug Screen. Data for the mlh1 rad18 strain (AID 175); details: S. cerevisiae mlh1 rad18 strain growth inhibition, stronger effect = higher value
# In short: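 Read-out is yeast growth inhibition, calculated against vehicle-only controls. The compound was applied to a strain engineered with DNA damage repair alterations.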
# [15] = NCI Yeast Anticancer Drug Screen. Data for the rad18 strain (AID 177); details: S. cerevisiae rad18 mutant growth inhibition, stronger effect = higher value
# In short: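 Growth of the mutant yeast strain after compound exposure, normalised to vehicle-only cultures.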
# [16] = at 5.0 µM (retest, dose inferred, filed as 0.5)
# [17] = at 50.0 µM (retest, dose inferred, filed as 5.0)
compound,measurement,setting,value
CC1=CC(=C(c2ccc(N)cc2)c2ccc(N)cc2)C=CC1=N,growth inhibition,[1]; at 1.2 µM,20% (inactive)
same,growth inhibition,[1]; at 3.7 µM,49% (inactive)
same,growth inhibition,[1]; at 11.0 µM,47% (inactive)
same,growth inhibition,[1]; at 33.0 µM,32% (inactive)
same,growth inhibition,[1]; at 100.0 µM,91% (active)
same,growth inhibition,[2]; at 1.2 µM,0% (inactive)
same,growth inhibition,[2]; at 3.7 µM,-1% (inactive)
same,growth inhibition,[2]; at 11.0 µM,7% (inactive)
same,growth inhibition,[2]; at 33.0 µM,2% (inactive)
same,growth inhibition,[2]; at 100.0 µM,19% (inactive)
same,growth inhibition,[3]; at 1.2 µM,15% (inactive)
same,growth inhibition,[3]; at 3.7 µM,22% (inactive)
same,growth inhibition,[3]; at 11.0 µM,20% (inactive)
same,growth inhibition,[3]; at 33.0 µM,29% (inactive)
same,growth inhibition,[3]; at 100.0 µM,51% (inactive)
same,growth inhibition,[4]; at 1.2 µM,-2% (inactive)
same,growth inhibition,[4]; at 3.7 µM,17% (inactive)
same,growth inhibition,[4]; [16],21% (inactive) and 1% (inactive)
same,growth inhibition,[4]; at 11.0 µM,17% (inactive)
same,growth inhibition,[4]; at 33.0 µM,7% (inactive)
same,growth inhibition,[4]; [17],38% (inactive) and 93% (active)
same,growth inhibition,[4]; at 50.0 µM,32.7% (inactive) and 35.3% (inactive)
same,growth inhibition,[4]; at 100.0 µM,82% (active)
same,growth inhibition,[5]; at 1.2 µM,7% (inactive)
same,growth inhibition,[5]; at 3.7 µM,2% (inactive)
same,growth inhibition,[5]; [16],14% (inactive) and -7% (inactive)
same,growth inhibition,[5]; at 11.0 µM,-1% (inactive)
same,growth inhibition,[5]; at 33.0 µM,-6% (inactive)
same,growth inhibition,[5]; [17],89% (active) and 80% (active)
same,growth inhibition,[5]; at 50.0 µM,58.7% (inactive) and 12.3% (inactive)
same,growth inhibition,[5]; at 100.0 µM,73% (active)
same,growth inhibition,[6]; at 1.2 µM,-9% (inactive)
same,growth inhibition,[6]; at 3.7 µM,0% (inactive)
same,growth inhibition,[6]; at 11.0 µM,-4% (inactive)
same,growth inhibition,[6]; at 33.0 µM,-4% (inactive)
same,growth inhibition,[6]; at 100.0 µM,74% (active)
same,growth inhibition,[7]; [16],15% (inactive) and 2% (inactive)
same,growth inhibition,[7]; [17],30% (inactive) and 50% (inactive)
same,growth inhibition,[7]; at 50.0 µM,59.5% (inactive) and 48.1% (inactive)
same,growth inhibition,[8]; at 1.2 µM,22% (inactive)
same,growth inhibition,[8]; at 3.7 µM,43% (inactive)
same,growth inhibition,[8]; at 11.0 µM,39% (inactive)
same,growth inhibition,[8]; at 33.0 µM,23% (inactive)
same,growth inhibition,[8]; at 100.0 µM,78% (active)
same,growth inhibition,[9]; [16],1% (inactive) and -1% (inactive)
same,growth inhibition,[9]; [17],42% (inactive) and 61% (inactive)
same,growth inhibition,[9]; at 50.0 µM,34% (inactive) and -84.5% (inactive)
same,growth inhibition,[10]; at 1.2 µM,-12% (inactive)
same,growth inhibition,[10]; at 3.7 µM,8% (inactive)
same,growth inhibition,[10]; [16],18% (inactive) and -1% (inactive)
same,growth inhibition,[10]; at 11.0 µM,8% (inactive)
same,growth inhibition,[10]; at 33.0 µM,12% (inactive)
same,growth inhibition,[10]; [17],90% (active) and 76% (active)
same,growth inhibition,[10]; at 50.0 µM,58.8% (inactive) and 24.9% (inactive)
same,growth inhibition,[10]; at 100.0 µM,88% (active)
same,growth inhibition,[11]; at 1.2 µM,-18% (inactive)
same,growth inhibition,[11]; at 3.7 µM,-13% (inactive)
same,growth inhibition,[11]; at 11.0 µM,-12% (inactive)
same,growth inhibition,[11]; at 33.0 µM,-6% (inactive)
same,growth inhibition,[11]; at 100.0 µM,94% (active)
same,growth inhibition,[12]; at 1.2 µM,1% (inactive)
same,growth inhibition,[12]; at 3.7 µM,-4% (inactive)
same,growth inhibition,[12]; at 11.0 µM,1% (inactive)
same,growth inhibition,[12]; at 33.0 µM,-3% (inactive)
same,growth inhibition,[12]; at 100.0 µM,81% (active)
same,growth inhibition,[13]; at 1.2 µM,11% (inactive)
same,growth inhibition,[13]; at 3.7 µM,18% (inactive)
same,growth inhibition,[13]; at 11.0 µM,4% (inactive)
same,growth inhibition,[13]; at 33.0 µM,11% (inactive)
same,growth inhibition,[13]; at 100.0 µM,77% (active)
same,growth inhibition,[14]; [16],9% (inactive) and -3% (inactive)
same,growth inhibition,[14]; [17],54% (inactive) and 75% (active)
same,growth inhibition,[14]; at 50.0 µM,66% (inactive) and 61.9% (inactive)
same,growth inhibition,[15]; at 1.2 µM,6% (inactive)
same,growth inhibition,[15]; at 3.7 µM,4% (inactive)
same,growth inhibition,[15]; at 11.0 µM,-22% (inactive)
same,growth inhibition,[15]; at 33.0 µM,9% (inactive)
same,growth inhibition,[15]; at 100.0 µM,81% (active)
